The record followed here is PubChem BioAssay (EPA / NIEHS).

Activity calls are given as the source filed them. Rule for the calls: active = hit-call score of the fitted dose curve at least 0.9, where 1 is the maximum; inactive = score below 0.9.

The AC50 is the concentration giving half of the maximal activity seen.

Read-out in this experiment: urokinase plasminogen activator (uPA), PLAU (gene 5328)
Briefly: BSK_KF3CT_uPA: BioMAP Diversity Plus: KF3CT Assay for urokinase plasminogen activator (uPA) Biomarker Activity (AID 2283075). Conditions: primary human keratinocytes with fibroblasts; actives raise or lower the signal. As to the method:
BSK_KF3CT is a cell-based, multiplexed-readout assay that uses keratinocytes and foreskin fibroblasts, a human skin primary cell co-culture, with measurements taken at 24 hours after chemical dosing in a 96-well plate.BSK_KF3CTA is an assay component measured in the BSK_KF3CT assay. It measures uPA antibody related to regulation of gene expression using ELISA technology.Data from the assay component BSK_KF3CTA was analyzed into 1 assay endpoint. This assay endpoint, BSK_KF3CTA, was analyzed with bidirectional fitting relative to DMSO as the negative control and baseline of activity. Using a type of binding reporter, gain or loss-of-signal activity can be used to understand changes in the signaling as they relate to the gene PLAU. Furthermore, this assay endpoint can be referred to as a primary readout, because this assay has produced multiple assay endpoints where this one serves a signaling function. To generalize the intended target to other relatable targets, this assay endpoint is annotated to the protease intended target family, where the subfamily is serine protease.
The levels of cell surface (or secreted, indicated by the prefix "s") biomarker endpoints were measured by ELISA. Overt cytotoxicity to cells in confluent adherent cultures (all systems other than the BT system) was assessed by measuring total protein levels using sulforhodamine B (SRB) staining in parallel cultures at the time of biomarker measurements, indicated as SRB endpoints. For proliferation assays for adherent cell types, individual cell types are cultured at sub-confluence and relative cell numbers quantified by SRB staining at time points optimized for each system (48 h: 3C and CASM3C systems; 72 h: BT and HDF3CGF systems; 96 h: SAg system). SRB was performed by staining cells with 0.1% SRB after fixation with 10% TCA and reading wells at 560 nm.Viability and proliferation of PBMC (T cells) was quantified by Alamar Blue reduction for the SAg and BT systems. For PBMC viability (referred to as PBMC Cytotoxicity within the assay endpoint names), cells were plated (75,000/well in a 96-well plate) and then chemical samples added for 1 h before addition of activators, SEB and TSST-1 (20 ng/mL final concentration each). Cells were incubated for 90 h. Then, Alamar Blue (20 uL/well) (Invitrogen, Cat DAL1100) was added for 6 h, and the plates were read with a fluorescence microplate reader at 546/580 nm (excitation/emission). For PBMC proliferation, cells were plated and activated as above but incubated for only 16 h prior to addition of Alamar Blue. Plates were read after 6 h.
In the case of `CCCC(CCC)C(=O)O`, the result was inactive.

`COCc1nnc(-c2ccc[n+]([O-])c2)n1-c1c(Cl)c(Cl)cc2[nH]c(=O)c(=O)[nH]c12`: the result was inactive.

With `CCCCCCCCCC`, the outcome was inactive.

In the case of `CCc1cccc(CC)c1N`, the result was inactive.

Consider `NC(=O)N(O)[C@@H]1COc2cc(OCc3ccccc3)ccc21`, for which the outcome was inactive.

As for `O=S(=O)(O)CCC(F)(F)C(F)(F)C(F)(F)C(F)(F)C(F)(F)C(F)(F)F`, the outcome was inactive.

Take `Cc1nccn1-c1ccc(Sc2cccc(C3(C(N)=O)CCOCC3)c2)cc1`: the outcome was inactive.

On to `NC(=O)N1c2ccccc2C=Cc2ccccc21`, for which the result was inactive.

For the compound `Cn1cc[nH]c1=S`, the result was inactive.

On to `NC(=O)NN=Cc1ccc([N+](=O)[O-])o1`, for which the result was inactive.

Consider `CC1(C)C(=O)N(Cl)C(=O)N1Cl`, for which the result was inactive.

With `COS(C)(=O)=O`, the outcome was inactive.

Regarding `CC(C)CCCCCCOC(=O)C1CCCCC1C(=O)OCCCCCCC(C)C` (stereo not given), the result was inactive.

Take `CCCCCCCCCCCCCCO`: the result was inactive.

As to `OCCNCCO`, the result was inactive.

On to `Cc1cccc(O)c1C`, for which the outcome was inactive.

Regarding `FC(F)(F)COC(OCC(F)(F)F)OCC(F)(F)F`, the outcome was inactive.

As for `C=CN1CCCC1=O`, the result was inactive.

As to `CCCCCCCC/C=C\CCCCCCCC(=O)OC[C@@H](O)[C@H]1OC[C@H](O)[C@H]1O`, the result was inactive.

With `OC[C@H]1O[C@@H]2O[C@H]3[C@H](O)[C@@H](O)[C@@H](O[C@H]4[C@H](O)[C@@H](O)[C@@H](O[C@H]5[C@H](O)[C@@H](O)[C@@H](O[C@H]6[C@H](O)[C@@H](O)[C@@H](O[C@H]7[C@H](O)[C@@H](O)[C@@H](O[C@H]1[C@H](O)[C@H]2O)O[C@@H]7CO)O[C@@H]6CO)O[C@@H]5CO)O[C@@H]4CO)O[C@@H]3CO`, the outcome was inactive.

For the compound `C[C@]12C=CC(=O)C=C1CC[C@H]1[C@@H]3C[C@@H](O)[C@](O)(C(=O)CO)[C@@]3(C)C[C@H](O)[C@@]12F`, the result was inactive.

Consider `CCCCCCCCN(C)C`, for which the result was inactive.

Turning to `O=C(O)c1cccc(C[C@@H]2COc3ccc(OCc4nc5cc(F)ccc5s4)cc3[C@@H]2O)c1`, the result was inactive.

For `O=S(=O)(O)c1ccc(N=Nc2c(O)ccc3cc(S(=O)(=O)O)ccc23)cc1`, the result was inactive.

As for `OCc1c[nH]c2ccccc12`, the result was inactive.

Take `C[C@@H](Oc1ccc(CNC(=O)c2cccnc2Oc2ccc3c(c2)OCO3)c(F)c1)C(=O)O`: the outcome was inactive.

Consider `CCOc1ccc2[nH]cc(C(=O)NCc3ccccc3)c(=O)c2n1`, for which the result was inactive.

For `O=C(O)c1ccc2c(c1)nc(C(=O)NC1CCN(C3CC3)CC1)n2Cc1cc(-c2ccc(Cl)s2)on1`, the outcome was inactive.

Turning to `FC(F)C(F)(F)COCC1CO1` (stereo not given), the outcome was inactive.

For `c1ccc(C(O[C@@H]2CCCN(CCc3ccc4c(c3)OCO4)C2)c2ccccc2)cc1`, the outcome was inactive.

As for `Nc1ccn([C@@H]2O[C@H](CO)[C@@H](O)[C@@H]2O)c(=O)n1`, the result was inactive.

Turning to `OCCC(F)(F)C(F)(F)C(F)(F)C(F)(F)F`, the outcome was inactive.

As to `O=C1CN(N=Cc2ccc([N+](=O)[O-])o2)C(=O)N1`, the result was inactive.

As to `OC[C@H]1O[C@@](CO)(O[C@H]2O[C@H](CO)[C@@H](O)[C@H](O)[C@H]2O)[C@@H](O)[C@@H]1O`, the outcome was inactive.

In the case of `CCc1ccc(O)c(C(C)(C)C)c1`, the AC50 was 35.3 µM (active).

`CCCCOC(=O)c1ccccc1`: the outcome was inactive.

On to `COc1cc2c(c(OC)c1OC)-c1ccc(OC)c(=O)cc1[C@@H](NC(C)=O)CC2`, for which the result was inactive.

As to `Cn1c(=O)c2[nH]cnc2n(C)c1=O`, the result was inactive.

For `OC(Cn1cncn1)(Cn1cncn1)c1ccc(F)cc1F`, the result was inactive.

As to `CCOC(N)=O`, the result was inactive.
